Sampled rows, rich in hits. Any-hit rate of the full collection: about 3%.
MITF act = MITF TRPM1 promoter activation in melanoma cells; SK-MEL-5 TRPM1-promoter luciferase, 24 h; % of positive control, neutral wells = 0; activation, % at 12.5 µM; 300,000 tested, 0.75% active;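 active = mean activation of at least 80% with every replicate also reaching 80%; inconclusive = mean reaches 80% but some replicate falls short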
Statin myotox sup = suppression of simvastatin myotoxicity; C2C12 myotubes + simvastatin, ATP luminescence, 48 h; scaled: DMSO 0, geranylgeraniol control 100; rescue of ATP level, % at 7.49 µM; 330,000 tested, 0.78% active; AID 602340;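 active = mean ATP rescue above about 67%, or every replicate alone reaching that limit, limit read from the data, passing the limit was not always enough; inconclusive = no clear call, values can overlap the other calls; inactive = mean under the limit and some replicate under it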;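 note: myotubes were challenged with 10 µM simvastatin during compound exposure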
esBAF inh = blocks esBAF chromatin remodeling in mouse ES cells; Bmi1-luciferase knock-in reporter, 24 h; 100% = twice the neutral-well signal; reporter increase, % at 12.5 µM; AID 602393; 350,000 tested, 2% active; in the data active = activation above about 40%; inconclusive = no clear call, values can overlap the other calls;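 note: a rise in the Bmi1 reporter signal indicates esBAF inhibition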
Wnt act = activators of Wnt/beta-catenin signaling; Wnt/beta-catenin reporter cell assay, activator, plate reader; activation, % at 9.35 µM; 300,000 tested, 1.2% active; in the data active = activation above about 30%, passing the limit was not always enough; inconclusive = no clear call, values can overlap the other calls
Hits are given with their value; – = inactive; ? = inconclusive; · = no result shown; ! = a repeat was not active.

SMILES	MITF act	Statin myotox sup	esBAF inh	Wnt act
COc1cccc(CNc2ccc(F)c(Cl)c2)c1O	88	–	–	·
Cc1noc(C)c1NC(=O)N(C)C[C@H]1Oc2ccc(NC(=O)CCN3CCOCC3)cc2C(=O)N([C@H](C)CO)C[C@H]1C	·	·	–	·
Cc1ccc(-n2c(C)cc(/C=N/Nc3ccc([N+](=O)[O-])cn3)c2C)cc1	–	–	·	·
Cc1ccc(C)c(NC(=O)CSc2nccn2Cc2ccco2)c1	–	–	56	–
COc1ccc(-c2noc(-c3ccc4c(c3)OCO4)n2)cc1	87	·	·	–
COc1ccc(NC(=O)N(C)C[C@@H]2Oc3c(NC(=O)c4nc5ccccc5s4)cccc3C(=O)N([C@H](C)CO)C[C@@H]2C)cc1	·	·	–	·
CN1C(=O)S/C(=C/c2ccc(OCc3cccc(C(=O)O)c3)cc2)C1=O	–	–	–	44.7
O=C(N/N=C/c1c[nH]c2ccccc12)c1sc2ccccc2c1Cl	–	–	60	·
O=C(COc1ccc2ccccc2c1)NNC(=O)Cc1ccccc1	–	–	–	–
COC(=O)c1ccc(/C=C(\C#N)c2ccccn2)cc1	107	–	102	–
O=c1oc2ccccc2cc1-c1csc(NN=C2CCCCC2)n1	–	–	66	·
O=C(Nc1ccc(N2CCCC2)cc1)c1cccc(Cl)c1	101.7	–	–	32.9
CCOC(=O)c1c(-c2cccs2)csc1NC(=O)CN1CCOCC1	–	92.7	–	·
CO[C@@H]1CN(C)C(=O)c2cc(NC(=O)c3ccc(Oc4ccccc4)cc3)ccc2OC[C@@H](C)NC[C@H]1C	·	–	–	·
COc1ccc(C(=O)NNC(=S)NC(=O)c2ccc(F)cc2)cc1Br	·	·	·	–
O=C(C[C@H]1C[C@@H]2c3cc(NC(=O)C4CCOCC4)ccc3O[C@@H]2[C@@H](CO)O1)NC1CCCC1	·	–	–	·
CC(C)c1ccc2[nH]c3c(c2c1)[C@@H]1CCN2C(=O)CCC[C@H](C3)[C@H]12	–	–	81	–
COc1ccc(/C(N)=N/OC(=O)c2ccc([N+](=O)[O-])c(C)c2)cc1OC	–	–	–	–
O=C(Cc1cccnc1)N[C@@H]1CC[C@H](CCn2cc(Cc3ccccc3)nn2)O[C@H]1CO	·	–	–	·
CC(=O)N(C)C[C@H]1Oc2ncc(-c3cccc(C#N)c3)cc2C(=O)N([C@@H](C)CO)C[C@@H]1C	·	–	–	·
COC(=O)[C@H](CC(C)C)NS(=O)(=O)c1ccccc1	–	79.6	–	–
CC(C)(C)c1ccc(NC(=S)NCc2cccs2)cc1	–	–	44	·
Cc1cc2nn(-c3ccc(F)cc3)nc2cc1N	·	–	–	–
O=C(COc1cccc(NC(=O)c2ccco2)c1)c1ccccc1	·	–	50	–
CCC(CC)C(=O)Nc1cccc(/C(C)=N/NC(=O)c2ccccc2Cl)c1	–	112	–	–
SMILES	MITF act	Statin myotox sup	esBAF inh	Wnt act
O=C(Nc1ccc(F)cc1)c1ccc2nsnc2c1	–	–	?	39
C[C@@H]1CN([C@@H](C)CO)C(=O)c2cccc(NC(=O)Nc3ccc4c(c3)OCO4)c2O[C@H]1CN(C)Cc1ccc(Cl)c(Cl)c1	·	–	55.3	·
Nc1c(C(=O)NCc2ccco2)nnn1CC(=O)Nc1ccccc1	–	97	–	–
O=C(Nc1ccc2nsnc2c1)N1CCCCCC1	–	–	–	–
COc1ccc(C(=O)NC(=S)NC(C)C)cc1Br	–	–	62.7	·
Cc1ccc(NC(=O)O/N=C/c2ccc(F)cc2)cc1	·	–	56	–
C/C(N)=C(/C#N)C(=O)CSc1nnc(Nc2cccc(C)c2C)s1	–	–	86!	–
O=C(Cc1ccccn1)NCC[C@@H]1CC[C@H](NC(=O)Nc2ccccc2)[C@@H](CO)O1	·	–	–	·
O=C(N/N=C/c1ccc(OCc2ccc(F)cc2)cc1)c1ccccc1	–	·	·	–
Cc1ccccc1Nc1nc(N)c2ccccc2n1	–	–	–	39.7
CCOC(=O)C1=C(C(C)=O)C(c2cccnc2)C(C#N)=C(N)O1 (stereo unspecified)	–	118.3	–	·
CN1C(=O)c2cc(NC(=O)Nc3cccc(Cl)c3)ccc2OC[C@H]2O[C@@H](CC(=O)O)CC[C@H]21	·	–	–	·
Cc1ccnc(NC(=O)Nc2ccc(F)cc2)c1	–	·	·	·
COc1ccc(C#Cc2cnc3c(c2)C(=O)N([C@@H](C)CO)C[C@H](C)[C@H](CN(C)C(=O)CC2CC2)O3)cc1	·	–	–	·
O=c1c2ccccc2oc2cc(NCCCN3CCOCC3)ccc12	106	–	43	44
C[C@H](CO)N1C[C@H](C)[C@@H](CN(C)C(=O)c2ccncc2)OCCCC[C@H](C)Oc2ccc(NS(=O)(=O)c3ccc(F)cc3)cc2C1=O	·	·	–	·
CCOc1cc(/C=N/Nc2ncnc(Cl)c2N)ccc1O	–	–	57.2	·
O=C(Nc1ccccc1Cl)c1cccc(COc2cc(Cl)ccc2Cl)c1	–	·	·	37.8
Cc1ccnc(NC(=O)c2ccc([N+](=O)[O-])s2)c1	–	–	–	42
N#Cc1ccccc1OCC(=O)Nc1ccc2c(c1)OCO2	·	–	65	–
O=C(CN1CCN(S(=O)(=O)c2ccc(Cl)cc2)CC1)Nc1ccc2c(c1)OCCO2	–	–	–	·
O=C(Nc1ccccc1Cl)c1ccc(-c2ccccn2)s1	?	–	82.2	–
N#Cc1c(N)n(-c2ccccc2)c(=O)c2cc([N+](=O)[O-])ccc12	–	–	–	–
COc1cccc(NC(=O)c2cccc(C(=O)Nc3cccc(OC)c3)c2)c1	·	–	–	–
O=C(Nc1ccc2c(c1)OCCO2)c1c(F)cccc1F	102	–	–	–
SMILES	MITF act	Statin myotox sup	esBAF inh	Wnt act
CC(C)CNS(=O)(=O)c1ccc(C(=O)Nc2ccc3c(c2)OCCO3)cc1	–	–	91	·
CC(C)c1ccc(-n2nc3ccc(N)cc3n2)cc1	–	–	–	37.5
O=C(Nc1cccnc1)c1cc(-c2ccc(Cl)cc2)on1	129.4	–	–	40.8
CCc1ccc(CN2CCN(C(=O)c3cccc(OC)c3OC)CC2)cc1	–	91	–	–
O=C(NCC[C@@H]1CC[C@H](NC(=O)C2CCOCC2)[C@@H](CO)O1)c1ccc(F)cc1	·	–	–	·
Cn1cnnc1SCC(=O)Nc1ccc2nc(SCc3cccc4ccccc34)sc2c1	–	·	·	·
CNC[C@@H]1Oc2c(NS(=O)(=O)c3ccc(C)cc3)cccc2C(=O)N([C@@H](C)CO)C[C@@H]1C	·	–	–	·
Nc1nc(Nc2ccc(Cl)cc2)nc2ccccc12	·	–	–	·
O=C(NC(=S)Nc1ccc2c(c1)OCCO2)c1ccccc1F	85	–	54	–
COCOCCn1cc(CN2CCS(=O)(=O)N(Cc3ccc(-c4ccc(Cl)cc4)cc3)C(CC(C)C)C2=O)nn1 (stereo unspecified)	·	–	–	–
O=C(COc1ccc2ccccc2c1Br)N1CCCCC1	–	–	76	·
O=C(Nc1ccc(NC(=O)c2cccs2)cc1)c1ccco1	98	–	48	·
CCCn1c(NC(=O)c2ccco2)nc2ccccc21	–	102	–	·
CN1CCN(C(=O)c2ccc(-c3cccs3)s2)CC1	·	·	·	36
C[C@H]1CN([C@@H](C)CO)C(=O)c2cccc(NC(=O)C3CC3)c2O[C@@H]1CN(C)C(=O)Nc1cccc2ccccc12	·	–	–	·
CC(=O)c1ccc(OCc2cc(C(=O)NC3CCCCC3)no2)cc1	103	·	·	32
